Consider 12 compounds from PubChem BioAssay (Tox21).

Values joined by “and” are separate entries in the source; they are usually repeats but may differ in a detail not shown here. Equal entries are not always repeated. Results filed as inconclusive are left out. Active and inactive are the calls of the source. Unless noted, the call rests on the fitted dose curve; in most records, active means well fitted curve in the direction sought with a large enough effect in the repeat runs; inconclusive means weak or mixed curves; inactive means no such curve, though single readings can be large; an effect the other way counts as inactive or inconclusive.

A short description of assay [1]: Caspase-3/7 induction in HepG2 cells by small molecules, qHTS assay (AID 1346978). Further: nearly all actives have a fitted effect of over 15% in size. The procedure, abridged: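 Wild-type HepG2 cells (2,000/well) were settled 5 h at 37 C, 5% CO2, then exposed to compounds in DMSO for 17 h. Caspase-3/7 activity was read by luminescence 30 min after adding Caspase-Glo 3/7 reagent at room temperature.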
The nature of assay [2]: Caspase-3/7 induction in CHO-K1 cells by small molecules, qHTS cell viability counter screen (AID 1346979). Further: nearly all actives have a fitted effect of over 35% in size. Further: potency means the concentration at half of the fitted maximal effect. The procedure, abridged:
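Multiplexed with Caspase-Glo 3/7 in CHO-K1 cells, this counter screen added CellTiter-Fluor after 16hr of compound exposure and recorded fluorescence 1hr later.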

The nature of assay [3]: Caspase-3/7 induction in CHO-K1 cells by small molecules, qHTS assay (AID 1346980). Further: nearly all actives have a fitted effect of over 15% in size. The procedure, abridged: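 Wild-type cells were seeded at 1,500 per well and settled 5 hr at 37 C, 5% CO2, then exposed to DMSO-dissolved compounds for 17 hr. Caspase-Glo 3/7 reagent was added, and luminescence was read after 30min at room temperature.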
The target of assay [4] is Nuclear receptor subfamily 1 group I member 2 (Homo sapiens) (UniProt O75469). As to the kind of experiment: Human pregnane X receptor (PXR) small molecule agonists, qHTS assay (AID 1346982). Further: nearly all actives have a fitted effect of over 35% in size. Further: potency means the concentration at half of the fitted maximal effect. The procedure, abridged: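 Reporter HepG2 cells expressing PXR-Luc are cultured in charcoal-stripped FBS (5%), treated with compounds for 24 hr at 37 C, and assayed by ONE-Glo luminescence after 30 min at room temperature.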
Nuclear receptor subfamily 1 group I member 2 (Homo sapiens), sequence (O75469 whole entry, looked up): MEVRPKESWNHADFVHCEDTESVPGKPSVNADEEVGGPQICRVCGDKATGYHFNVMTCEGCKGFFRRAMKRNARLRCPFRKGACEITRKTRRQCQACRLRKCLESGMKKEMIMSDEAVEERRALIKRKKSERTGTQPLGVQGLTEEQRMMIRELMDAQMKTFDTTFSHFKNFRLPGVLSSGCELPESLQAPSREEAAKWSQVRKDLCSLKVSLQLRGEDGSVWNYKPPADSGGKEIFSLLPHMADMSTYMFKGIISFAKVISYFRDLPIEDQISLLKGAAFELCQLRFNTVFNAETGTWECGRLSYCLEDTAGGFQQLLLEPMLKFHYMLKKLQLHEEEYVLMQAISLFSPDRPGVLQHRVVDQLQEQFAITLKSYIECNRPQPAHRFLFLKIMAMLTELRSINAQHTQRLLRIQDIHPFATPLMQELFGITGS

For assay [5], the target named is Cytochrome P450 2C19 (Homo sapiens) (UniProt P33261). As to the kind of experiment: Cytochrome P450 Family 2 Subfamily C Member 19 (CYP2C19) small molecule antagonists: luciferase reporter qHTS assay (AID 1671197). Further: nearly all actives have a fitted effect of over 65% in size. Further: potency means the concentration at half of the fitted maximal effect. In outline: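 Quantitative high-throughput screen of the Tox21 library using CYP2C19 with proluciferin substrate. Reaction: NADPH regeneration, 37C, 1 h, after 10 min compound preincubation at room temperature. Readout: luminescence.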
Cytochrome P450 2C19 (Homo sapiens), sequence (P33261 whole entry, looked up): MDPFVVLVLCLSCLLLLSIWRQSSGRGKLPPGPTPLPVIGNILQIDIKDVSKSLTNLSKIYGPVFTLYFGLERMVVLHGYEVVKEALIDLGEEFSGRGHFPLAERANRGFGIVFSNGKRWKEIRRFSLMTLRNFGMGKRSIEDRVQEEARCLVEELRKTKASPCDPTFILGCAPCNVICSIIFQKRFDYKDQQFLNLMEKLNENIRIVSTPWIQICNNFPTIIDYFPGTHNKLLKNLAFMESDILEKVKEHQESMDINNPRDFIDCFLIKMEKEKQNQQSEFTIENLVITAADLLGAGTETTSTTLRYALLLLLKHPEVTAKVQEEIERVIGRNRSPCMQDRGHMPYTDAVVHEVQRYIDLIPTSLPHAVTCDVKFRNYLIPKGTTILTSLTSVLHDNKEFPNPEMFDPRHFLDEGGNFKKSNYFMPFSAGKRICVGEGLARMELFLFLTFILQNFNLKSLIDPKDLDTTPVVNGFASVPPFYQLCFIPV

The target of assay [6] is Cytochrome P450 2C9 (Homo sapiens) (UniProt P11712). As to the kind of experiment: Cytochrome P450 Family 2 Subfamily C Member 9 (CYP2C9) small molecule antagonists: luciferase reporter qHTS assay (AID 1671198). Further: nearly all actives have a fitted effect of over 50% in size. Further: potency means the concentration at half of the fitted maximal effect. In outline: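 CYP2C9 activity was measured with a P450-Glo proluciferin substrate. Enzyme–substrate mix was held with compound for 10 min at room temperature, then NADPH regeneration solution was added for 1 h at 37C. Luciferin product was read as luminescence.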
Cytochrome P450 2C9 (Homo sapiens), sequence (P11712 whole entry, looked up): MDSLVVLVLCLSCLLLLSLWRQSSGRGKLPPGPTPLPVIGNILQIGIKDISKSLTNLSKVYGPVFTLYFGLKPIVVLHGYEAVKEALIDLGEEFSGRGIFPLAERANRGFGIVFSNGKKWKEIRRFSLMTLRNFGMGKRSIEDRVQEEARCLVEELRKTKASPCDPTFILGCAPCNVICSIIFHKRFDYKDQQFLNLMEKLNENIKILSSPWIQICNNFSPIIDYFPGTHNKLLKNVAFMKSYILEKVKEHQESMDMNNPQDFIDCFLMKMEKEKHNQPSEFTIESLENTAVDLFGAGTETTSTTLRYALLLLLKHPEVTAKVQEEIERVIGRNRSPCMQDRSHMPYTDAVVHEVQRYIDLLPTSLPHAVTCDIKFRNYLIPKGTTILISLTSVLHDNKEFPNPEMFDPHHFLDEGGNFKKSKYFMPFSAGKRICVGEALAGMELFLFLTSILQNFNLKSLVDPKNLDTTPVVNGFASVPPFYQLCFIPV

Assay [7] deals with Cytochrome P450 3A4 (Homo sapiens) (UniProt P08684). As to the kind of experiment: Cytochrome P450 Family 3 Subfamily A Member 4 (CYP3A4) small molecule antagonists: luciferase reporter qHTS assay (AID 1671201). Further: nearly all actives have a fitted effect of over 50% in size. Further: potency means the concentration at half of the fitted maximal effect. The procedure, abridged:
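Room-temperature assay throughout: 10 min compound–enzyme/substrate preincubation, 1 h reaction after NADPH regeneration solution, 20 min detection. Luciferin formed from proluciferin substrate is quantified by luminescence.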

The nature of assay [8]: Caspase-3/7 induction in HepG2 cells by small molecules, qHTS cell viability counter screen (AID 1346981). Further: nearly all actives have a fitted effect of over 30% in size. Further: potency means the concentration at half of the fitted maximal effect. In outline: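 In this quantitative HTS counter screen, compounds delivered in DMSO were left on unmodified HepG2 cells for 16 hr at 37 C. Viability was then determined fluorometrically with CellTiter-Fluor, in parallel with caspase-3/7 induction in the same wells.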

Assay [9] has as its target Acetylcholinesterase (Homo sapiens) (UniProt P22303). Kind of assay: Acetylcholinesterase (AChE) small molecule antagonists: enzyme-based qHTS assay (AID 1347397; calls by dose curve; further: nearly all actives have a fitted effect of over 55% in size; further: potency means the concentration at half of the fitted maximal effect). To be noted: Potency: AChE enzyme activity inhibition. In outline: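 Tox21 library chemicals are tested in qHTS format against recombinant human AChE. The enzyme, dispensed at 50 mU/mL, sits with compound for 30 min at room temperature. A DTNB–acetylthiocholine cocktail follows, and colour is read after 10 min.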

The target is the same in assay [10]. Kind of assay: Acetylcholinesterase (AChE) small molecule antagonists: fluorescence cell-based qHTS assay (AID 1347398; calls by dose curve; further: nearly all actives have a fitted effect of over 50% in size; further: potency means the concentration at half of the fitted maximal effect). To be noted: Potency: AChE activity. The procedure, abridged: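 Cellular AChE inhibition: SH-SY5Y cells treated with test chemical for 30 min at 37 C, then acetylthiocholine hydrolysis followed over 40 min at room temperature via thiocholine-reactive Thiolite Green fluorescence (490/520 nm).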

Assay [11] shares this target. As to the kind of experiment: Acetylcholinesterase (AChE) small molecule antagonists: enzyme-based qHTS assay with human liver microsomes (AID 1347399; calls by dose curve; further: nearly all actives have a fitted effect of over 60% in size; further: potency means the concentration at half of the fitted maximal effect). To be noted: Potency: qHTS inhibition. The procedure, abridged:
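Recombinant human AChE (50 mU/mL in the enzyme mix) and human liver microsomes (0.25 mg/mL final) were preincubated with compound and NADPH (0.25 mg/mL final) for 30 min at 37 C. Acetylthiocholine/DTNB was then added; thiocholine was read colorimetrically after 10 min at room temperature.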

Assay [12] deals with Cytochrome P450 1A2 (Homo sapiens) (UniProt P05177). Kind of assay: Cytochrome P450 Family 1 Subfamily A Member 2 (CYP1A2) small molecule antagonists: luciferase reporter qHTS assay (AID 1671199). Further: nearly all actives have a fitted effect of over 50% in size. Further: potency means the concentration at half of the fitted maximal effect. The procedure, abridged:
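Steps: enzyme-substrate mix dispensed; test compounds and furafylline control pinned in; 10 min room temperature; NADPH regeneration solution added, 1 h; reaction stopped with luciferin detection reagent; luminescence read after 20 min.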

Assay [13] concerns the target Acetylcholinesterase (Homo sapiens) (UniProt P22303). As to the kind of experiment: Acetylcholinesterase (AChE) small molecule antagonists: colormetric cell-based qHTS assay (AID 1347395; calls by dose curve; further: nearly all actives have a fitted effect of over 30% in size; further: potency means the concentration at half of the fitted maximal effect). In outline: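 In this cell-based qHTS, attached SH-SY5Y cells were treated with test chemicals for 30 min, after which acetylthiocholine hydrolysis was followed by DTNB colour development over 90 min at 37 C.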

Assay [14] deals with Voltage-gated inwardly rectifying potassium channel KCNH2 (Homo sapiens) (UniProt Q12809). Kind of assay: Human Ether-a-go-go-Related Gene (hERG) channel small molecule antagonists: fluorescence cell-based qHTS assay (AID 1671200). Further: nearly all actives have a fitted effect of over 50% in size. Further: potency means the concentration at half of the fitted maximal effect. The procedure, abridged:
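Cell line hERG-U2OS; dye FluxOR II, 1 h RT dark; Tl+ stimulus; ex 480/em 540 nm, read each second for 2 min.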

Assay [15] concerns the target Cytochrome P450 2D6 (Homo sapiens) (UniProt P10635). As to the kind of experiment: Cytochrome P450 Family 2 Subfamily D Member 6 (CYP2D6) small molecule antagonists: luciferase reporter qHTS assay (AID 1671196). Further: nearly all actives have a fitted effect of over 50% in size. Further: potency means the concentration at half of the fitted maximal effect. The procedure, abridged: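 Test chemicals meet CYP2D6 plus proluciferin substrate (10 min, RT); NADPH regenerating solution then drives turnover for 1 h. Detection reagent halts the reaction; luminescence measured after 20 min.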

Cytochrome P450 1A2 (Homo sapiens), sequence (P05177 whole entry, looked up): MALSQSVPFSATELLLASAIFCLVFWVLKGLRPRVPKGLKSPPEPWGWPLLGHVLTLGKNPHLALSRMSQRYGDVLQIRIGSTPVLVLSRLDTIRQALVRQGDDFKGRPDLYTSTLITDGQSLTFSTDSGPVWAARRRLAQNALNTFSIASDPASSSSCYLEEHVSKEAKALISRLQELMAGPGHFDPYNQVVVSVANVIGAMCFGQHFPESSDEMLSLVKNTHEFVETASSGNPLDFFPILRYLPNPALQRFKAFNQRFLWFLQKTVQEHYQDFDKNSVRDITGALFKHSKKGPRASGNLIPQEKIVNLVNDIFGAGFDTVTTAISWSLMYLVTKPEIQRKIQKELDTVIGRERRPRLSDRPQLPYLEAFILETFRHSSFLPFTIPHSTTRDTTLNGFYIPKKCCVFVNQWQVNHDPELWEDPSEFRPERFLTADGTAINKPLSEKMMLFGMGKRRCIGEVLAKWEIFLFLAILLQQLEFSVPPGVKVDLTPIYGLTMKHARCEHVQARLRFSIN
Cytochrome P450 2D6 (Homo sapiens), sequence (P10635 whole entry, looked up): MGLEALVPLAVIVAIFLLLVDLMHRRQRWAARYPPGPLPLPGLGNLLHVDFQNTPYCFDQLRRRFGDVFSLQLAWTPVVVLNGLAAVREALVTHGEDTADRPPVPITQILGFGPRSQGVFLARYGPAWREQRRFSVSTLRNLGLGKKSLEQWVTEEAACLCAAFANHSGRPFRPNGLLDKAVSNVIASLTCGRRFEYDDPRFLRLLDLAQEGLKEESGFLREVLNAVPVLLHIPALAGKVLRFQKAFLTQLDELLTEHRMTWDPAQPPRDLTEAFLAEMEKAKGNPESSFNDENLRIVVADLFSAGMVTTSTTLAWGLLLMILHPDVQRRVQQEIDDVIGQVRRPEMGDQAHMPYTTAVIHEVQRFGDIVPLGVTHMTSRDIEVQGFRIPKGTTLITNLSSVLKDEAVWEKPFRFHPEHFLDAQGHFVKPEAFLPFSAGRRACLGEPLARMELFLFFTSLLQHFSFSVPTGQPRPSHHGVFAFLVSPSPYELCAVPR
Voltage-gated inwardly rectifying potassium channel KCNH2 (Homo sapiens), sequence (Q12809 whole entry, looked up): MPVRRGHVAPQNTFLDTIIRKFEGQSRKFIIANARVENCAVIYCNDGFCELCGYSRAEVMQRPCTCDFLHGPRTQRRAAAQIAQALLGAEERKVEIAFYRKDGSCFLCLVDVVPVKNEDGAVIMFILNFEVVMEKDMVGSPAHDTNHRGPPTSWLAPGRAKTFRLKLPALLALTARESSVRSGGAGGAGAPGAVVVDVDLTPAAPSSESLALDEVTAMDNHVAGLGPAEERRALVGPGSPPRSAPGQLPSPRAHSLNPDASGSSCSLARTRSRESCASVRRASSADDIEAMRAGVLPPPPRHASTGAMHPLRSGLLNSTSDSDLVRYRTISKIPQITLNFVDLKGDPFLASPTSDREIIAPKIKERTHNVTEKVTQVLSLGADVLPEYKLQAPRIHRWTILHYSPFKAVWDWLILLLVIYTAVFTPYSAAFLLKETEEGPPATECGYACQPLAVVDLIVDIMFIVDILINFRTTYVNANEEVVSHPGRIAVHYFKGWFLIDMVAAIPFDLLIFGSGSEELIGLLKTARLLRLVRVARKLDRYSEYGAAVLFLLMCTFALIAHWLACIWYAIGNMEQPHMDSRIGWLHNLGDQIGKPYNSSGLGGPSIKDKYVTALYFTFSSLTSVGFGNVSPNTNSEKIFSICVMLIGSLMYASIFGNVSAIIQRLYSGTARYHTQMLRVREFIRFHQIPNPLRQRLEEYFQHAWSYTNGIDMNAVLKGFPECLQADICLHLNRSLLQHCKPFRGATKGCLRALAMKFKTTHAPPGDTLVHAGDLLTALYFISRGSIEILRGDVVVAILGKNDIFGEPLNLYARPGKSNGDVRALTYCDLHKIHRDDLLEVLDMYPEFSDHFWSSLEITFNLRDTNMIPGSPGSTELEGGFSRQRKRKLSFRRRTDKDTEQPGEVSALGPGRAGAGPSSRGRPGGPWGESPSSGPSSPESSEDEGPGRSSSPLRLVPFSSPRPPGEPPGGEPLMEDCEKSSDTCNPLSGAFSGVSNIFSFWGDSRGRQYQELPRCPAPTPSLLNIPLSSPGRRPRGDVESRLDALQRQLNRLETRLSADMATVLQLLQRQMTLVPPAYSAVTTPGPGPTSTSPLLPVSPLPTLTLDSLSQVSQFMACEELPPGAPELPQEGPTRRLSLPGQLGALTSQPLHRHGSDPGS
Acetylcholinesterase (Homo sapiens), sequence (P22303 whole entry, looked up): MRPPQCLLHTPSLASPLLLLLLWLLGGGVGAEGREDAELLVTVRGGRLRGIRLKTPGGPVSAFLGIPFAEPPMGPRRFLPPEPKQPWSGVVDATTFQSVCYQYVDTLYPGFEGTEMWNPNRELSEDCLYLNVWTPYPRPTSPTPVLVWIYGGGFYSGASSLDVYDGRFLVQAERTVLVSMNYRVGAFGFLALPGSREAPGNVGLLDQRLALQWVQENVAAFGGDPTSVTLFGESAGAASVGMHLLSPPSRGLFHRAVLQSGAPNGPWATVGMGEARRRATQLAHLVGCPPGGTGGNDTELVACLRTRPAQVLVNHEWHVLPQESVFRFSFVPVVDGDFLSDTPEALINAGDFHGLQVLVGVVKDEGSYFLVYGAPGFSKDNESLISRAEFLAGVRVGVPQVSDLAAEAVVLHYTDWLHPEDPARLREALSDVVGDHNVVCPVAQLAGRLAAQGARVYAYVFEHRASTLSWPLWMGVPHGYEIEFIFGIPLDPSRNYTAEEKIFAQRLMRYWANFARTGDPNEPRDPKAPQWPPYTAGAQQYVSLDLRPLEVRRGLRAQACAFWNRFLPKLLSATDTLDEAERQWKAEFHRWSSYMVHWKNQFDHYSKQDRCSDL
Cytochrome P450 3A4 (Homo sapiens), sequence (P08684 whole entry, looked up): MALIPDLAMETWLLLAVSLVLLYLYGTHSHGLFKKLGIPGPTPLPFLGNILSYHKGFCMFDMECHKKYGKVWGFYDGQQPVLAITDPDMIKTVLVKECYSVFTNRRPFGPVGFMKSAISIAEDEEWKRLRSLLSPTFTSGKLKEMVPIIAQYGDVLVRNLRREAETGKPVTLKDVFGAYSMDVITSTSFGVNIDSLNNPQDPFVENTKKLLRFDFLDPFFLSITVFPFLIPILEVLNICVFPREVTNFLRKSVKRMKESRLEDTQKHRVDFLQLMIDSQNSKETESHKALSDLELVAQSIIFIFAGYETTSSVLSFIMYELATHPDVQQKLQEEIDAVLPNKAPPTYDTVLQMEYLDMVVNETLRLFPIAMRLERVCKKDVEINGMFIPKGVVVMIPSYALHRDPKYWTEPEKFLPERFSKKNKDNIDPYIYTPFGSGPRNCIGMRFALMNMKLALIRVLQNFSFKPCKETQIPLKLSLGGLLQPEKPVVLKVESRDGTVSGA

With `CCCC[N+]1(C)CCCC1` (tested in a mixture with another compound), the Potency entry in assay [1], in assay [3], in assay [5], in assay [6] and in assay [7] was “inactive” throughout. Further, the Potency was 61.9 µM (active) in [2] and 69.4 µM (active) in assay [4].

Turning to `Nc1ccc(N=Nc2ccccc2)cc1`, the Potency result in [1], in [3], in assay [9], in [10] and in assay [11] was “inactive” throughout. Further, the Potency in assay [2] was 29.8 µM (active); in assay [8], 36.4 µM (active); in assay [4], 27.3 µM (active); in assay [5] it was 12.6 µM (active); in assay [6], 12.6 µM (active); in assay [12], 4.61 µM (active).

Turning to `Nc1c(Cl)c(Cl)c(Cl)c(Cl)c1Cl`, the Potency entry in assay [1], in [2], in assay [3], in assay [8], in assay [13] and in assay [9] was “inactive” in each case. Also, the Potency entry in assay [10], in assay [11], in assay [5], in assay [6] and in assay [14] was “inactive” throughout. Further, the Potency in assay [12] is 1.3 µM (active).

As for `Clc1cc(Cl)c(-c2cc(Cl)c(Cl)cc2Cl)cc1Cl`, the Potency result in assay [1], in assay [2], in assay [3], in assay [8], in assay [4] and in [13] was “inactive” throughout. Further, the Potency entry in assay [9], in assay [10], in assay [11], in assay [15], in [6] and in assay [14] was “inactive” in each case. Further, the Potency result in assay [7] was “inactive”.

As to `CCCCC(CC)COC(=O)c1ccccc1C(=O)OCC(CC)CCCC` (stereo not given), the Potency entry in assay [1], in [2], in assay [3], in assay [8], in assay [9] and in assay [10] was “inactive” in each case. The Potency result in [11] is “inactive”. In addition, the Potency in [4] was 6.86 µM (active); in [5], 14.2 µM (active); in assay [6], 9.47 µM (active); in [12] it was 33.6 µM (active).

In the case of `O=[N+]([O-])c1cccc2cccc([N+](=O)[O-])c12`, the Potency entry in [1], in [2], in assay [3], in assay [8], in assay [9] and in assay [11] was “inactive” in each case. The Potency entry in assay [15], in assay [6] and in assay [14] was “inactive” throughout. Further, the Potency is 30.8 µM (active) in [4] and 20.1 µM (active) in assay [13].

Consider `C#CCO`, for which the Potency entry in assay [1], in assay [2], in assay [3], in assay [4], in [13] and in [9] was “inactive” throughout. The Potency result in [10], in [11], in [15], in assay [5], in assay [6] and in [14] was “inactive” throughout. Also, the Potency entry in assay [7] is “inactive”.

Regarding `O=C1C(Cl)=C(Cl)C(=O)C(Cl)=C1Cl`, the Potency result in [1], in assay [3] and in assay [9] was “inactive” each time. In addition, the Potency in [2] is 24.2 µM (active) and 24.3 µM (active); in assay [8] it was 54.3 µM (active); in [4], 60.9 µM (active) and 61.1 µM (active); in assay [10], 35.5 µM (active) and 63.3 µM (active); in [15], 31.6 µM (active) and 25.2 µM (active); in [5] it was 7.94 µM (active) and 11.2 µM (active). Further, the Potency is 5.01 µM (active) and 8.94 µM (active) in assay [6]; 35.6 µM (active) in [12]; 34.7 µM (active) in assay [14]; 22.4 µM (active) in assay [7].

As to `CCOP(=O)(OCC)Oc1cc(C)nc(C(C)C)n1`, the Potency entry in assay [1], in [2], in [3], in [4], in assay [15] and in assay [6] was “inactive” throughout. In addition, the Potency entry in assay [14] and in [7] was “inactive” throughout. Besides, the Potency is 5.67 µM (active) in assay [9], 714 nM (active) in [10], 25.3 µM (active) in [11] and 35.8 µM (active) in [12].

As to `COP(=O)(OC)Oc1ccc([N+](=O)[O-])cc1`, the Potency result in assay [1], in [2], in assay [3], in assay [4], in assay [6] and in assay [12] was “inactive” each time. Besides, the Potency entry in [14] and in assay [7] was “inactive” throughout. In addition, the figures for the Potency in assay [15] and in assay [5] were 25.2 µM (active) and 20 µM (active), respectively.

Take `Nc1ccccc1-c1ccccc1`: the Potency result in assay [1], in [2], in [3], in [8], in [13] and in assay [9] was “inactive” in each case. In addition, the Potency entry in assay [10], in assay [11] and in [14] was “inactive” in each case. Also, the Potency in assay [15] is 28.1 µM (active); in [5] it was 35.4 µM (active); in assay [6], 31.5 µM (active); in [12], 35.4 µM (active).

Turning to `COP(=S)(NC(C)C)Oc1ccc(C)cc1[N+](=O)[O-]` (stereo not given), the Potency entry in assay [1], in assay [2], in assay [3], in [8], in assay [13] and in assay [9] was “inactive” throughout. For the same compound, the Potency entry in assay [10] and in assay [11] was “inactive” throughout. Moreover, the Potency in assay [4] was 30.6 µM (active); in assay [15] it was 44.8 µM (active); in assay [5], 0.283 µM (active); in assay [6] it was 2.52 µM (active); in assay [12] it was 11.2 µM (active); in [7], 0.633 µM (active).
